Results from PubChem BioAssay (NCI).
Where “and” joins values, the source holds several entries; their conditions need not be identical. Equal values may be shown once. The panel holds about 79,000 compounds, 15% with a hit somewhere; the sample as a whole holds those more often. A structure can be active in one record and inactive in another. Calls of active or inactive are those of the source. No stated cut-off is given here; in the data, active means growth inhibition above about 70%; inactive means the rest.

Columns and labels:
[1] = NCI Yeast Anticancer Drug Screen. Data for the rad50 strain (AID 155);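 further: 0% = growth of vehicle-only cultures of the same strain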; conditions: S. cerevisiae rad50 strain growth inhibition; at 50.0 µM; stronger effect = higher value
In short: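 Compounds were tested on a yeast strain with an engineered DNA damage repair alteration; the reported value is growth inhibition normalised to vehicle treatment.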

[2] = NCI Yeast Anticancer Drug Screen. Data for the mec2-1 strain (AID 157); conditions: S. cerevisiae mec2-1 strain, at 50.0 µM, stronger effect = higher value
In short: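 Yeast mec2-1 mutant treated with compound. Readout: growth inhibition vs vehicle controls.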

[3] = NCI Yeast Anticancer Drug Screen. Data for the sgs1 mgt1 strain (AID 161);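 further: 0% = growth of cultures given vehicle only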; conditions: S. cerevisiae sgs1 mgt1 strain, at 50.0 µM, stronger effect = higher value
In short: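 Mutant yeast exposed to compound; growth scored against vehicle-only wells.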

[4] = NCI Yeast Anticancer Drug Screen. Data for the cln2 rad14 strain (AID 165);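 further: 0% = growth equal to vehicle treated cultures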; conditions: S. cerevisiae cln2 rad14 strain, at 50.0 µM, stronger effect = higher value
In short: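 cln2 rad14 yeast strain; compound exposure; growth inhibition read vs vehicle controls.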

[5] = NCI Yeast Anticancer Drug Screen. Data for the bub3 strain (AID 167); conditions: S. cerevisiae bub3 mutant strain, at 50.0 µM, stronger effect = higher value
In short: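 Growth of a checkpoint-deficient yeast mutant is measured after compound exposure. Values represent inhibition relative to vehicle.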

[6] = NCI Yeast Anticancer Drug Screen. Data for the mlh1 rad18 strain (AID 175); conditions: S. cerevisiae mlh1 rad18 strain growth inhibition; at 50.0 µM; stronger effect = higher value
In short: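 Yeast w/ defined DNA-repair lesions; compound exposure; growth vs vehicle controls → % inhibition.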

Measured: growth inhibition

C[C@]12CCC(=O)N[C@@H]1CC[C@@H]1[C@@H]2CC[C@]2(C)[C@@H](OC(=O)COc3ccc(N(CCCl)CCCl)cc3)CC[C@@H]12
inactive: [1] 0.45% | [2] 4.7% | [3] 0.15% | [4] 11.8% | [5] 5.75% | [6] -12.8%

COc1cc(CCN(C)C)c([N+](=O)[O-])cc1OC
inactive: [1] 7.9% | [2] 21.6% | [3] 19.3% | [4] 17% | [5] 0.2% | [6] 34.7%

OC[P+](CO)(CO)CO
inactive: [1] -2.8% | [2] 1.05% | [3] -8.15% | [4] -24.9% | [5] 14.7% | [6] -5.9%

COc1ccc(C(N)Cc2ccccc2)cc1 (configuration not stated)
inactive: [1] 10.8% | [2] 3.15% | [3] 10.8% | [4] 9.85% | [5] 3.5% | [6] -2.35%

O=[N+]([O-])c1ccc(C#Cc2ccc(N(CCCl)CCCl)cc2)cc1
inactive: [1] 1.95% | [2] -8.85% | [3] 7.5% | [4] -65.5% | [5] 9.2% | [6] -3.95%

CN1CN(c2ccccc2)C2(CCN(CCCSc3ccccc3NC(=O)/C=C/c3ccccc3)CC2)C1=O
inactive: [1] 20% | [2] -3.95% | [3] 18.8% | [4] 18.9% | [5] 41.3% | [6] 34.2%

O=C1C2CCN(CC2)C1(CO)CO
inactive: [1] -4.4% | [2] -4.25% | [3] -26.6% | [4] -58.1% | [5] -30.4% | [6] -20.2%

COc1cc(CC(N)Cc2c[nH]c3ccccc23)cc(OC)c1OC (configuration not stated)
inactive: [1] -5.2% | [2] -5.8% | [3] -4.85% | [4] 24.6% | [5] -25.3% | [6] -3.35%

Cc1ccc(N)c(C)c1
inactive: [1] -2.05% | [2] -5.65% | [3] -1.5% | [4] -3.8% | [5] 3.2% | [6] -13.2%

O=C(Nc1ccc([As](=O)(O)O)cc1)Nc1cccc(Cl)c1Cl
inactive: [1] 37.9% | [2] 36.3% | [3] -8% | [4] 0.3% | [5] 44.1% | [6] 34.9%

CN(C)P(=O)(N(C)C)N(C)C
inactive: [1] 23.2% | [2] 6.4% | [3] -7.05% | [4] -16.9% | [5] 23.6% | [6] 25.1%

O=C(O)C(=O)O.[Ti].[c-]1[c-][c-][cH-][c-]1.[c-]1[c-][c-][cH-][c-]1
inactive: [1] 23.9% | [2] 14.9% | [3] 29.6% | [4] -54.7% | [5] 24% | [6] 29.7%

CCC(C)C1(CCc2ccccc2)C(=O)NC(=O)NC1=O (configuration not stated)
inactive: [1] -2.8% | [2] -14.7% | [3] 3.55% | [4] -31.3% | [5] 10.4% | [6] -0.65%

Nc1ccc(S(=O)(=O)c2ccc(NCN3C(=O)NC(=O)C(=O)C3=O)cc2)cc1
inactive: [1] 24.9% | [2] 8.15% | [3] -11.4% | [4] 27.6% | [5] 13.6% | [6] 7.8%

ClCCN(CCCl)c1ccc(/C=N/Nc2ccnc3ccccc23)cc1
active: [1] 96.2% | [2] 96.3% | [3] 96.8% | [4] 96.5% | [5] 87.2% | [6] 88.8%

O=C(O)c1ccc(Cl)c(Cl)c1.[Ni]
inactive: [1] -19.1% | [2] -16.4% | [3] -4.35% | [4] -11.9% | [5] -23.4% | [6] -19.7%

COc1ccc(CC2OC3(CCCCC3)CC3CCCCN32)cc1 (configuration not stated)
inactive: [1] 23.2% | [2] 13.9% | [3] 11.5% | [4] 7.65% | [5] -5.6% | [6] 6%

CN1Cc2cc3cc4c(cc3nc2N(C)C1)OCCO4
inactive: [1] 1.5% | [2] 12.2% | [3] -1.5% | [4] 11.4% | [5] 8.9% | [6] 15.1%

COc1ccc([Se]c2ccc(OC)cc2)cc1
inactive: [1] 0% | [2] -15.5% | [3] -7.15% | [4] -13.6% | [5] 21.4% | [6] -4.55%

CCC1CN2CCC1CC2C(O)c1cc[n+]([O-])c2ccc(OC)cc12 (configuration not stated)
inactive: [1] -11.7% | [2] 7.25% | [3] -7.6% | [4] 1.75% | [5] -8.05% | [6] -12.4%

CC[C@@]1(O)C(=O)OCc2c1cc1n(c2=O)Cc2c-1nc1ccccc1c2C=Nc1ccccc1N[C@@H]1c2cc3c(cc2[C@@H](c2cc(OC)c(O)c(OC)c2)[C@H]2C(=O)OC[C@@H]21)OCO3
69.9% (inactive) and 85.9% (active): [5]
63% (inactive) and 82% (active): [4]
39.6% (inactive) and 85.8% (active): [6]
active: [1] 78.8% and 86.8% | [2] 71.7% and 80.9% | [3] 76.5% and 84.7%

Cc1cc(N(C)CCCl)ccc1N=Nc1ccccc1C(=O)O
inactive: [1] 36.5% | [2] 10.8% | [3] 36.8% | [4] 6% | [5] 23.4% | [6] 18.8%

CCOC(=O)C(CCc1ccc(N(CCCl)CCCl)cc1)(NC(C)=O)C(=O)OCC
inactive: [1] 1.5% | [2] -32.6% | [3] 8.65% | [4] -4.35% | [5] -16.8% | [6] -39.9%

CCOC(=O)C(=O)C1CCNC1=O (configuration not stated)
inactive: [1] 9.2% | [2] 3.35% | [3] -4.45% | [4] -0.25% | [5] -3.65% | [6] 24.5%

C/C=C/CC1(CCC(C)C)C(=O)NC(=O)NC1=O
inactive: [1] 24.4% and 26.9% | [2] 8.05% and -0.65% | [3] 9.9% and 4.75% | [4] -19.1% and -4.55% | [5] -5.4% and -2.35% | [6] 10.3% and 17.4%

O=C(O)c1ccccc1.O=C(O)c1ccccc1.O=C(O)c1ccccc1.O=C(O)c1ccccc1.[Cu].[Cu]
inactive: [1] 17.4% | [2] -10% | [3] 10.8% | [4] 3.85% | [5] 1.85% | [6] 17.1%

CNC(=O)Oc1cccc(NC(=O)OC(C)(C)C)c1
inactive: [1] 3.5% | [2] 14.8% | [3] 27.1% | [4] 1.45% | [5] 29.1% | [6] 15.1%

CC(=O)N1CCCN(C)/C1=N/[N+](=O)[O-]
inactive: [1] -20.1% | [2] -14.8% | [3] -6.7% | [4] -10.9% | [5] -15.4% | [6] -13.9%

O=C1c2c(ccc3ccccc23)CN2CCCCC12 (configuration not stated)
inactive: [1] 42.2% | [2] 19.6% | [3] 61.9% | [4] 14% | [5] 40.4% | [6] 45.2%

CCOP(=O)(OCC)C1CC(C(C)C)CC=C1C (configuration not stated)
inactive: [1] 5.4% | [2] -8.95% | [3] -2.15% | [4] 1.25% | [5] 3.75% | [6] 15.1%

O=[N+]([O-])c1ccc(CCBr)cc1
inactive: [1] 28.8% and 30.2% | [2] 1.25% and 37.6% | [3] 13.4% and 34% | [4] 17.1% and 11.8% | [5] 36.3% and 3.2% | [6] 17.6% and -2.15%

C[Si](C)(OC(=O)N(CCCl)CCCl)O[Si](C)(C)OC(=O)N(CCCl)CCCl
inactive: [1] 14.8% | [2] 1.05% | [3] -33.6% | [4] -11.4% | [5] -31% | [6] -45.6%

O=C(NC(=S)N1CC1)c1ccccc1
inactive: [1] -13.9% | [2] -43.4% | [3] -7% | [4] -7.8% | [5] -26.4% | [6] -36.3%

Cc1cc(Cl)ccc1[NH-].Cc1cc(Cl)ccc1[NH-].[Cl][Pt+2][Cl]
inactive: [1] 35.3% | [2] 12.6% | [3] 30.8% | [4] 2.05% | [5] 18.3% | [6] 30.2%

O=c1[nH]cc(N=Cc2ccccc2Cl)c(=O)[nH]1.[Cl][Pt][Cl]
inactive: [1] 20.4% | [2] -5.75% | [3] -18.1% | [4] 1.95% | [5] 1.55% | [6] -9.05%

CC1CN1P1(N2CC2C)=NP(N2CC2C)(N2CC2C)=NP(N2CC2C)(N2CC2C)=N1 (configuration not stated)
inactive: [1] -2.45% | [2] 1.3% | [3] 2.75% | [4] 15.7% | [5] -2.2% | [6] 5.5%

COc1ccccc1NC1=NCC(C)S1 (configuration not stated)
inactive: [1] -10.2% | [2] -15.2% | [3] -52% | [4] 24.4% | [5] -14.4% | [6] -2.1%
